The record followed here is PubChem BioAssay.

The nature of assay [1]: liver-stage malaria parasite growth inhibition, primary screen, cell-based, HepG2, luciferase luminescence, HepG2 viability (AID 624349).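 Further: 100% = mean of DMSO negative control wells on the same plate.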 The following applies: P. berghei liver stage in HepG2, luciferase luminescence, concentration not given here; parasite load remaining: stronger effect = lower value; viability: measured here: HepG2 viability without parasites.
A short description of assay [2]: stimulators of nuclear beta-catenin in C2C12, primary screen, imaging, WNT3A-conditioned medium, mouse C2C12, NPC library (AID 1117326; in the data active means nuclear beta-catenin stimulation mostly above about 4.2%, no sharp cut-off; inactive means mostly below about 10%). The following applies: stronger effect = higher value.
Assay [3] can be described thus: stimulators of insulin release from INS-1E, primary screen, cell-based, 5 mM glucose, NPC library (AID 1117329;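 active means compound raises insulin release from rat beta cells at 5 mM glucose, no numeric limit stated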). The following applies: rat INS-1E insulin secretion, at 10 µM, stronger effect = higher value.
A short description of assay [4]: growth inhibition of GSK3B-pretreated HCT116 cells – cell-based, CellTiter-Glo, 0.2 to 20 µM (AID 1117336;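 active means compounds lowering colon cancer cell viability after pretreatment blocking the GSK3B kinase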). The settings on record: HCT116 viability after GSK3B inhibitor, at 20 µM, stronger effect = higher value.
Assay [5] is described as follows: inhibition of endothelial tube formation, primary screen, imaging, VEGF stimulated, CD31 staining, tube area, NPC library (AID 1117340;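 active means compound that reduces growth-factor-driven endothelial tube area in a mixed cell culture, no cutoff stated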). The settings on record: VEGF-stimulated ADSC/ECFC co-culture, at 10 µM, stronger effect = higher value.
Assay [6] in a line: glucagon-like peptide 1 release enhancers, primary assay, NCI-H716 cell line, NPC library (AID 1117341;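 active means compound raises GLP1 secretion from the human gut endocrine cells, with no numeric limit stated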). The following applies: NCI-H716 cells, at 10 µM, stronger effect = higher value.
Assay [7] is described as follows: HCT116 colon cancer cell growth inhibition, primary screen, CellTiter-Glo luminescence, NPC library (AID 1117342;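 active means compounds that lower survival of HCT116 colon cancer cells in the luminescence readout, no numeric limit stated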). The settings on record: at 20 µM (top of the series).
A short description of assay [8]: CellTiter-Glo luminescent readout of SW480 viability loss, NPC library primary (AID 1117343;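 active means compounds that lower viability of the colon cancer cells in the luminescence readout, with no numeric limit stated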). The following applies: CellTiter-Glo luminescence; at 20 µM (top of the series).
The nature of assay [9]: decreased DLD-1 cellular survival, CellTiter-Glo luminescent readout, NPC compound collection, primary HTS (AID 1117346;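 active means compounds that lower survival of DLD-1 colon cancer cells in the luminescence readout, no cutoff given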). The settings on record: DLD-1 viability, CellTiter-Glo luminescence; at 20 µM (top of the series).
Assay [10] addresses 6-phosphogluconate dehydrogenase, decarboxylating (Homo sapiens) (UniProt P52209). Nature of the assay: 6PGD enzyme inhibitors, primary screen, biochemical, human, recombinant enzyme, NADPH absorbance (AID 1159550;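 active means at least 20% inhibition of 6-phosphogluconate dehydrogenase activity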). The following applies: recombinant 6PGD, NADPH absorbance 341 nm; at 10 µM; stronger effect = higher value.
Assay [11] relates to Aerobactin synthetase IucA (Klebsiella pneumoniae hvKP1). Put plainly: Biochemical IucA enzyme inhibition primary screen of the Spectrum library (AID 1346200; call rule not given here;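 further: 100% = wells without compound and 0% = wells lacking enzyme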). The following applies: malachite green pyrophosphate, A620, at 8 µM, stronger effect = lower value.
The nature of assay [12]: sensitizers of A549 cells to miR-34 induction, primary screen, imaging, A549 dox-inducible miR-34, nuclei and caspase counts (AID 1347080;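 active means compounds whose cell count with miR-34 switched on is under 0.7 times the count with it off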). The following applies: A549 miR-34 inducible, Hoechst nuclei count, 48 h.
Assay [13] addresses Mitogen-activated protein kinase 7 (Homo sapiens) (UniProt Q13164). Put plainly: ERK5 transactivation activators in reporter cells, primary screen, cell-based, HTS (AID 1508626;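 active means luciferase signal above three times the same-plate solvent-only control wells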;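 further: luciferase driven by Gal4-ERK5 fusion binding five Gal4 sites before minimal TATA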). The following applies: HeLa Gal4-ERK5 transactivation, 18 h, at 5 µM, stronger effect = higher value.
Assay [14] can be described thus: viability rescue of complex I mutant cybrids, primary screen, cell-based, galactose medium, ATP luminescence (AID 1645843;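 active means z-score of at least 1.8 in each of two replicates, scored against plate mean and spread of sample wells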;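 further: positive z means more ATP and so rescue of galactose-driven cybrid death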). The settings on record: complex I mutant cybrid cells, 72 h, stronger effect = higher value.
Assay [15] in a line: survival rescue of mitochondrial mutant cells in low glucose, primary screen, MELAS cybrids, Rieske KO mouse fibroblasts, CellTiter-Glo (AID 1508586;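 active means mean z-score across replicates of 1.96 or higher in either the MELAS or the Rieske mutant cell line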;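 further: z relative to plate mean and SD of compound and empty wells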).
Assay [16] deals with NAD(+) hydrolase SARM1 (Homo sapiens) (UniProt Q6SZW1). Nature of the assay: SARM1 TIR NADase inhibitors, cell lysate, NAD-Glo luminescence (AID 1508614;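 active means compound whose remaining NAD level is above about 45 nM, limit read from the data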). The settings on record: SAM-TIR HEK293T lysate NADase, at 1 µM, stronger effect = higher value.
A short description of assay [17]: suppressors of polyQ aggregation in yeast, 75Q-TubU reporter (AID 1593). The following applies: Yeast 75Q polyglutamine aggregation reporter.
Assay [18] can be described thus: inhibitors of mitochondrial cytochrome c release, biochemical, purified mitochondria (AID 1603).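 Further: mouse liver mitochondria challenged with calcium chloride; signal normalized to the plate average as 100%.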 The following applies: stronger effect = lower value.
Assay [19] can be described thus: inhibitors of polyQ protein aggregation (AID 1604). The following applies: polyglutamine-induced protein aggregation inhibition assay; stronger effect = higher value; tested at 2.5 µM.
Assay [20] can be described thus: differential killing of epithelial or mesenchymal cells, primary screen, imaging, PC-3E GFP, TEM4-18 mCherry, co-culture (AID 1345086;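 active means compounds killing one labelled cell type while sparing the other, by normalised counts and ratio limits, not self-fluorescent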;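 further: cells exposed to compound for 72 h before imaging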;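 on red/green cell ratio (normalised): normalised mesenchymal count divided by normalised epithelial count so high means epithelial killing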). The settings on record: imaging cell counts, at 1 µM.
[21] abbreviates: measured here: relative caspase fold change +Dox/-Dox.
Setting [22] is: measured here: total cells with miR-34 induction, stronger effect = lower value.
Where [23] appears, read: measured here: total cells without miR-34 induction.
Where [24] appears, read: MELAS cybrid survival, CellTiter-Glo 48 h, stronger effect = higher value.
Where [25] appears, read: Rieske KO mouse fibroblast survival, CellTiter-Glo 72 h.

Several values for one entry are separate records, joined by “and”; a condition that tells them apart may be missing. Identical values can stand only once. Activity calls are given as the source filed them. Unless noted, no stated cut-off is given here; in the data, active means parasite load remaining mostly below about 12% (no sharp cut-off); inactive means mostly above about 10%.

Sequence of 6-phosphogluconate dehydrogenase, decarboxylating (Homo sapiens) (P52209 whole entry, looked up): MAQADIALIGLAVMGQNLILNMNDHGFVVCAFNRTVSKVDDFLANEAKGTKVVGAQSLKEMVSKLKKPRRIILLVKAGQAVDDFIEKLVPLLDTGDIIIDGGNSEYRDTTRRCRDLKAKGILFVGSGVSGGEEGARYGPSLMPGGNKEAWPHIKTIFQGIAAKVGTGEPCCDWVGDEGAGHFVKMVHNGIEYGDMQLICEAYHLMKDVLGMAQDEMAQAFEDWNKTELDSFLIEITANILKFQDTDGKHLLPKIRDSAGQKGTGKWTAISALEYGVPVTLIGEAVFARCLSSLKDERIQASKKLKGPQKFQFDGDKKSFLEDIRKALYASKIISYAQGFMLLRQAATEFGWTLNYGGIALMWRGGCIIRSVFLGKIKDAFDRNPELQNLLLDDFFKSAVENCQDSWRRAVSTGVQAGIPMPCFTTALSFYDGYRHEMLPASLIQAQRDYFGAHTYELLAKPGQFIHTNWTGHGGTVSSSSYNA
Sequence of Mitogen-activated protein kinase 7 (Homo sapiens) (Q13164 whole entry, looked up, the tested form may be a part): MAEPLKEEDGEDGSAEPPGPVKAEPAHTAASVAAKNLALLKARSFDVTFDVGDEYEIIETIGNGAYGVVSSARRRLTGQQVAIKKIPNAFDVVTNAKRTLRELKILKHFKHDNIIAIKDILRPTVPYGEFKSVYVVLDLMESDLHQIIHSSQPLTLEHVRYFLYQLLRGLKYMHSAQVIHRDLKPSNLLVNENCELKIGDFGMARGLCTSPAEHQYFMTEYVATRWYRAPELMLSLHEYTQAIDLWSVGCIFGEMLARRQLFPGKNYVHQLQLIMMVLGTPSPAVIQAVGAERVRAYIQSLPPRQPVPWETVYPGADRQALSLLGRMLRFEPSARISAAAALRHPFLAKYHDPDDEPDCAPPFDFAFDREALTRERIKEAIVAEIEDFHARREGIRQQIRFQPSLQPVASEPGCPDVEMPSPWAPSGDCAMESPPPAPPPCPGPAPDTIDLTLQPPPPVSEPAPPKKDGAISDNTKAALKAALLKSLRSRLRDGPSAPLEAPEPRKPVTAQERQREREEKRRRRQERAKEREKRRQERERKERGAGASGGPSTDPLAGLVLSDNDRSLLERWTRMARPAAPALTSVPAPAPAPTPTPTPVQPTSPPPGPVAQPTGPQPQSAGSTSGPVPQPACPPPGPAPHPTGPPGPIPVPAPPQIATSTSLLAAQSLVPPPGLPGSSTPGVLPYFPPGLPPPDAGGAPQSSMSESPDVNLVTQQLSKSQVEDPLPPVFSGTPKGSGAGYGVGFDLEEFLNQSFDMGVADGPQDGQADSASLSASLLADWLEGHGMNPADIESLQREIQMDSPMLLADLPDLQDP
Sequence of NAD(+) hydrolase SARM1 (Homo sapiens) (Q6SZW1 whole entry, looked up): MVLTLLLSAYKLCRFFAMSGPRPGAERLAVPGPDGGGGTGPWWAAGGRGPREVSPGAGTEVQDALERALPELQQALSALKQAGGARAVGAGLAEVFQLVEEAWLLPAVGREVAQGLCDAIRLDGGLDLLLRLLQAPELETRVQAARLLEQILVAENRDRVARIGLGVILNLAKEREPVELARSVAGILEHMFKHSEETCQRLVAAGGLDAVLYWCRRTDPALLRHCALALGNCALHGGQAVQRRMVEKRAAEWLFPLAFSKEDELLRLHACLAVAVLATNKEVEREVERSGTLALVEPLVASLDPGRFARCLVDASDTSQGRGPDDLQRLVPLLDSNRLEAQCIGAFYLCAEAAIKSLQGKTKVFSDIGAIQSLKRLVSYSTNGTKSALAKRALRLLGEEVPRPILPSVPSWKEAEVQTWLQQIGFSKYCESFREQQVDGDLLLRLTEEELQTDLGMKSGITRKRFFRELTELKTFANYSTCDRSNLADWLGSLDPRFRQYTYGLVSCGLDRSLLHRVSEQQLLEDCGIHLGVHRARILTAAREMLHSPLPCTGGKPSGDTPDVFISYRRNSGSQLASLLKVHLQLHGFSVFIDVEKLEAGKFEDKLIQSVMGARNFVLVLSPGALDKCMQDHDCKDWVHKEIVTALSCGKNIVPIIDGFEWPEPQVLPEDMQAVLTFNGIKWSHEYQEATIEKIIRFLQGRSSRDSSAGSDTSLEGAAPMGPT

`COc1c2c(cc3c1OCO3)CCN(C)C2`: in assay [1], the parasite load remaining is 101% (inactive) and 78.2% (inactive). The viability in assay [1] was 102% and 69.9%. Also, the nuclear beta-catenin stimulation in [2] (at 10 µM) was 0.2% (inactive); in [2] (stimulation, at 2 µM) it was 1.3%. In assay [3], the insulin secretion stimulation was -1.1% (inactive). The viability decrease in assay [4] was 5% (inactive). For the same compound, in assay [5], the tube area decrease was 4.7% (inactive). Moreover, the GLP1 secretion stimulation in assay [6] was -0.1% (inactive). Further, the inhibition of viability in assay [7] was -4.7% (inactive). The results for the viability decrease (inhibition) in [8] and in assay [9] were 36.7% (inactive) and 4.85% (inactive), respectively. Besides, the inhibition in [10] is 1.73% (inactive). For the same compound, the activity remaining in [11] is 120% (inactive). Besides, the fold change in [12] (stronger effect = lower value) is 0.866 (inactive); in [12] (setting [21]) it was 1.09. Besides, the cell count in assay [12] (setting [22]) was 9520; in assay [12] (setting [23]) it was 11000.
For `N[C@@H]1C[C@H]1c1ccccc1`, in assay [1], the parasite load remaining is 105% (inactive). The viability in assay [1] is 90.9%. Further, the nuclear beta-catenin stimulation was 1.6% (inactive) in assay [2] (at 10 µM) and 2.1% in assay [2] (stimulation, at 2 µM). Besides, the insulin secretion stimulation in assay [3] was 0.5% (active). In addition, the viability decrease in assay [4] is -2.2% (inactive). In assay [5], the tube area decrease was -22.1% (inactive). Further, in [6], the GLP1 secretion stimulation was 3.6% (inactive). Moreover, the inhibition of viability in assay [7] is 19.4% (inactive). In addition, the viability decrease (inhibition) in assay [8] was 10% (inactive); in assay [9], -5.6% (inactive). Moreover, in assay [10], the inhibition was -7.3% (inactive) and 0.348% (inactive). The fold change in assay [12] (stronger effect = lower value, cell number ratio, induced over uninduced) was 0.966 (inactive); in assay [12] (setting [21]) it was 1.35. In addition, the cell count in assay [12] (setting [22]) was found to be 9350; in assay [12] (setting [23]), 9680. Besides, in [13], the luciferase signal was 36 AU (inactive). Also, in assay [14], the z-score was 0.32 (inactive).
For `C[C@@H]1O[C@@H](O[C@H]2C[C@@H](O)[C@]3(CO)[C@H]4[C@H](O)C[C@]5(C)[C@@H](C6=CC(=O)OC6)CC[C@]5(O)[C@@H]4CC[C@]3(O)C2)[C@H](O)[C@H](O)[C@H]1O`, the parasite load remaining in assay [1] was -1.77% (inactive) and 5.6% (inactive) and -0.23% (inactive). Also, in assay [1], the viability is 38.8% and 25.7% and 34%. For the same compound, the nuclear beta-catenin stimulation is 0% (inactive) in [2] (at 10 µM) and -1.2% in assay [2] (stimulation, at 2 µM). In assay [3], the insulin secretion stimulation is 5.8% (inactive). Also, in [4], the viability decrease is 84.8% (active). Moreover, in assay [5], the tube area decrease is 112% (active). Besides, the GLP1 secretion stimulation in [6] is 9.2% (inactive). In addition, the inhibition of viability in assay [7] was 56.6% (active). The viability decrease (inhibition) in assay [8] was 61% (active); in assay [9], 77.4% (active). Moreover, the inhibition in assay [10] is -10.9% (inactive). The fold change in assay [12] (stronger effect = lower value) was 0.999 (inactive) and 0.916 (inactive) and 0.73 (inactive); in assay [12] (setting [21]), 0.275 and 1.45 and 1.97. Also, the cell count is 345 and 529 and 320 in assay [12] (setting [22]); 346 and 578 and 438 in assay [12] (setting [23]). Besides, the z-score was 2.21 (active) in [15] (setting [24]); -0.329 in assay [15] (setting [25]); -1.23 (inactive) and -2.25 (inactive) in assay [14]. Also, the remaining NAD in assay [16] is 10 nM (inactive). Further, the luciferase signal in assay [13] is 16 AU (inactive).
Take `Cc1cc(O)ccc1Cl`: in assay [17], the score is 0.98. In addition, in assay [18], the cytochrome c release ratio was 1.22. The same compound registered an inhibition of aggregation in assay [19] of 88%. For the same compound, the parasite load remaining in assay [1] was 125% (inactive) and 54.1% (inactive). Besides, the viability in assay [1] is 73.3% and 86.2%. Besides, the nuclear beta-catenin stimulation in assay [2] (at 10 µM) was 0.9% (inactive); in [2] (stimulation, at 2 µM), 1.9%. Moreover, the insulin secretion stimulation in assay [3] is 0.3% (inactive). Further, the viability decrease in [4] was -17% (inactive). Besides, in assay [5], the tube area decrease was 1.5% (inactive). In addition, the GLP1 secretion stimulation in assay [6] was 0.3% (inactive). Moreover, the inhibition of viability in [7] was 3.83% (inactive). The viability decrease (inhibition) is 26.8% (inactive) in assay [8] and -3.4% (inactive) in assay [9]. Moreover, the inhibition in [10] is 3.62% (inactive). In [20] (actives lie on both sides), the red/green cell ratio (normalised) is 1.21 (inactive). Besides, the normalised cell number was 1.13 in [20] (measured here: epithelial PC-3E GFP cell survival) and 1.36 in assay [20] (measured here: mesenchymal TEM4-18 mCherry cell survival). Moreover, the activity remaining in assay [11] is 115% (inactive). The fold change in [12] (stronger effect = lower value) was 0.943 (inactive) and 0.921 (inactive); in assay [12] (setting [21]), 0.551 and 0.785. Moreover, the cell count in assay [12] (setting [22]) was 8310 and 10900; in assay [12] (setting [23]), 8820 and 11800. The z-score in [15] (setting [24]) was -0.196 (inactive); in assay [15] (setting [25]), -0.163. The remaining NAD in assay [16] is 10 nM (inactive). In assay [13], the luciferase signal was 32 AU (inactive).
